An excerpt weighted towards active compounds, which were near 2.6% of everything screened.
PRMT1 FP inh: PRMT1 (human) inhibition, primary screen; Q99873; recombinant PRMT1, activity-based probe fluorescence polarization; inhibition, % at 2.79 µM; hit rate 1.3% among 370,000; AID 652257;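 active means inhibition above about 21% made by adding two undisclosed values, limit read from the data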
TCR-CD3 inh: blocks the human TCR-CD3 interaction; TAMRA-labeled TCR probe fluorescence, biochemical; inhibition, % at 9.4 µM; hit rate 0.37% among 360,000; in the data active means inhibition above about 19%;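 further: recombinant mutant TCR 2C K166C tagged with TAMRA read by polarization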
SIAE inh: inhibitors of human sialic acid acetylesterase SIAE; Q9HAT2; SIAE FP-Rh probe binding, fluorescence polarization; inhibition, % at 9.66 µM; hit rate 0.69% among 370,000;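 active means inhibition above a cutoff: mean of compounds within the control limits plus 3 SD of those, cut at about 17% in these data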
PME-1 inh: PME-1 (human) inhibition | Q9Y570 | inhibition, % at 5.9 µM | recombinant PME-1, FP-Rh probe fluorescence polarization | hit rate 0.53% among 320,000;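 active means inhibition above the campaign mean of all compounds plus 3 SD, cut at about 26% in these data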;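 further: competitive labeling of PME-1 active site by serine hydrolase directed probe; inhibitors block probe labeling so polarization falls and inhibition rises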
Target sequence (Q9Y570 whole entry, looked up): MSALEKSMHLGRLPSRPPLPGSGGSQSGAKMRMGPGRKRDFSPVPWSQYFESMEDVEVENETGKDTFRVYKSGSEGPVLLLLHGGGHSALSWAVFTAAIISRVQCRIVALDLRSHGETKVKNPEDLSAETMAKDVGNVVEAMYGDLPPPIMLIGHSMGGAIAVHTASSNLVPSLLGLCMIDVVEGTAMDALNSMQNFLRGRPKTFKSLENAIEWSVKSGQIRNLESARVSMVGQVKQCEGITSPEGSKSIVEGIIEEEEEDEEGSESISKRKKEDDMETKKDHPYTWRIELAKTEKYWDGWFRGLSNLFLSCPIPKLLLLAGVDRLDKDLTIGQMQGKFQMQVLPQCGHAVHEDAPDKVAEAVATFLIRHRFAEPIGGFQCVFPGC
PAD4 FP inh: inhibitors of human PAD4 | hit rate 0.41% among 330,000 | Q9UM07 | recombinant PAD4, RCA probe fluorescence polarization | inhibition, % at 6.36 µM;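 active means percent inhibition above a cutoff equal to the mean of all tested compounds plus 3 SD, cut at about 15% in these data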
Fam108B counter: counter-screen for RBBP9 inhibitors: inhibitors of mouse Fam108B | recombinant Fam108B, FP-Rh probe fluorescence polarization | inhibition, % at 9.51 µM | hit rate 0.33% among 300,000 | AID 1947;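 active means inhibition above the screen mean inhibition plus 3 SD, computed separately per campaign, cut at about 18% in these data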;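 further: inhibitors lower polarization as less probe binds the enzyme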
Numbers stand for hits; - = inactive; . = not tested or not shown.

SMILES	PRMT1 FP inh	TCR-CD3 inh	SIAE inh	PME-1 inh	PAD4 FP inh	Fam108B counter
Cc1[nH]c2ccccc2c1/C=C/c1nc2ccccc2c(=O)n1CCO	-	-	-	70	-	-
COc1cccc(-c2cc(CNC(=O)[C@H]3O[C@@H](n4ccc(N)nc4=O)[C@H](O)[C@@H]3O)no2)c1	-	-	-	.	.	.
CS(=O)(=O)Cc1ccc(C(=O)NNC(=O)c2cc(-c3ccccc3)n[nH]2)cc1	-	-	-	.	-	.
NC(=S)c1ccc[n+]([O-])c1	59	-	-	.	.	.
CCOc1ccc2nc(SCC(=O)Nc3ccc4c(c3)OCCO4)[nH]c2c1	-	-	-	27	-	-
O=C1NC(=O)N2CCSC2(Cc2ccccc2)N1 (stereo not given)	21	-	-	.	.	.
CC(C)C[C@@H]1COc2cccc(N3CCSCC3)c2S(=O)(=O)N1C	-	.	-	.	.	.
COC(=O)C1=NN(C(=O)c2ccc(Br)cc2)C(O)(C(C)(C)C)C1 (stereo not given)	-	-	-	.	.	.
CCOC(=O)N(C)[C@H]1C[C@H]2c3[nH]c4cccc(-c5cccc(F)c5)c4c3CCN2C(=O)[C@H]1[C@H](C)O	-	.	-	.	.	.
CCOC(=O)C1=C(C)c2ccccc2N(C(=O)OC)C1(C)C(=O)OCC (stereo not given)	24	-	-	.	-	.
Clc1ccc([C@H]2OC[C@@]3(CNCCN4CCOCC4)CS[C@H](c4ccc(Cl)cc4)N23)cc1	-	.	-	.	.	.
Fc1cccc2sc(Nc3nnc(-c4ccccc4)o3)nc12	-	-	-	28	-	-
O=c1c2c3nc4ccccc4nc3n(Cc3ccccc3)c2ncn1Cc1ccco1	38	-	-	.	.	.
Cc1ccc(-n2c(SCc3ccc(Cl)c(Cl)c3)nnc2-c2ccc(C(C)(C)C)cc2)cc1	-	.	-	.	.	.
C/C(=N\Nc1nc2ccccc2c(=O)n1O)c1ccco1	36	20	-	-	-	-
CC(C)n1c(SCCCc2ccccc2)nc2c1c(=O)[nH]c(=O)n2C	22	-	-	.	.	.
CN(C)c1cccc(/C=C2\CC3(OC(=O)c4ccc(Cl)cc4)CCCN2C3)c1 (stereo not given)	-	.	-	.	.	.
CCn1c(SCC(=O)N/N=C/C=C\c2ccco2)nc2ccccc21	21	-	-	-	-	-
Cc1ccc(S(=O)(=O)N2CCCCC2)cc1NC(=O)COC(=O)c1ccc2c(c1)OCO2	-	-	-	40	-	-
NC(=O)c1sc2nc(-c3cccs3)ccc2c1N	-	-	-	-	-	-
O=C(NCc1n[nH]c(=S)n1-c1ccc(Cl)c(Cl)c1)c1ccc(S(=O)(=O)N2CCCCC2)cc1	23	-	-	-	-	-
COc1ccc(CCN(C)C(=O)CN2C(=O)c3ccccc3S2(=O)=O)cc1OC	-	-	-	-	-	-
CCN1CCSc2ccc(C(=O)NCc3ccccc3C)cc21	-	-	-	-	-	-
O=C1C(=O)N(CCN2CCOCC2)C(c2ccc([N+](=O)[O-])cc2)/C1=C(/O)c1ccc2c(c1)OCO2 (stereo not given)	23	-	-	-	-	-
O=C(CSc1nnc(-c2ccccc2F)n1C1CCCCC1)Nc1cc(C(=O)O)ccc1Cl	-	-	-	.	-	.
SMILES	PRMT1 FP inh	TCR-CD3 inh	SIAE inh	PME-1 inh	PAD4 FP inh	Fam108B counter
O=C1C(Cl)=C(Nc2ccccc2O)C(=O)N1c1ccccc1	22	-	-	-	-	-
O=C1C[C@H](C(=O)Nc2ccc(Cl)cc2)[C@@H](c2ccccc2)O1	-	.	-	.	.	.
Cc1cc(N/N=C/c2ccccc2O)nc(-c2ccccc2O)n1	-	-	-	-	-	19
COc1ccc2c(c1)CN1C(=O)N(Cc3ccccc3)S(=O)(=O)CC21 (stereo not given)	-	.	-	.	.	.
COc1cccc(-c2nnc(SC(C(=O)c3c[nH]c4ccccc34)c3ccccc3)n2C)c1 (stereo not given)	-	-	-	56	-	-
CC1(C)c2ssc(=S)c2-c2ccccc2N1C(=O)c1ccco1	-	-	22	-	-	-
COC(=O)c1cnn(-c2ccc(F)cc2F)c1/C=N/NC(=S)Nc1ccccc1	-	.	-	.	.	.
COC(=O)c1ccc2nc(-c3ccco3)c(Cc3ccc(OC)cc3C)n2c1	22	-	-	.	.	.
COc1cc(/C=N\Nc2nc3ccccc3o2)cc(OC)c1OC	-	-	-	29	-	-
CCOc1ccc(N2C(=O)CC(SCCN)C2=O)cc1 (stereo not given)	22	-	-	-	-	-
O=C(NCCCO)Nc1ccc2nc(-c3ccco3)c(-c3ccco3)nc2c1	.	.	.	-	-	52
Nc1c(C(=O)O)ccc2c1C(=O)c1ccccc1C2=O	-	-	-	-	-	-
COc1cc(/C=C2\CCC/C(=C\c3ccc(O)c(OC)c3)C2=O)ccc1O	22	-	-	26	-	-
CCCCc1c(O)nc(SCCN(C)C)n(-c2ccccc2)c1=O	24	-	-	-	-	-
CCOc1ccc(/C=C2\CCCc3c2nc2ccccc2c3C(=O)O)cc1OC	.	.	.	-	27	-
O=c1[nH]n2c(=O)c3c([nH]c2c1N=Nc1cccc(Cl)c1)CCCC3	-	-	-	58	-	-
CCCCN(CC)CCCNC(=O)c1cn(CC)c2ccc(S(=O)(=O)N3CCc4ccccc4C3)cc2c1=O	-	-	-	36	-	-
CSCC(C)N1CCC(n2nccc2NC(=O)CCc2ccccc2)CC1 (stereo not given)	-	-	-	.	.	.
CC1CCCN(CCOc2cccc(Oc3ccccc3)c2)C1 (stereo not given)	-	-	-	-	-	-
CCC(CC)C(=O)NCCc1ccc(OC)c(OC)c1	-	-	-	-	-	-
CC1(C)Cc2c(c(N3CCOCC3)nc3sc(C(=O)N4CCCCC4)c(N)c23)CO1	-	-	-	-	-	-
COc1ccc(/C=N/Nc2nc3ccccc3s2)cc1O	-	-	-	.	.	.
Cc1ccc(C)c(/C=N/Nc2nc3ccccc3c(=O)n2O)c1	25	-	-	-	-	-
Cc1ccc(NC(=O)c2nc(S(=O)(=O)Cc3ccccc3C)ncc2Cl)cc1C	35	-	-	-	-	-
CCCC1CCC2(CC1)CCC2OC(=S)NCCc1ccc(Cl)cc1 (stereo not given)	-	.	-	.	.	.
SMILES	PRMT1 FP inh	TCR-CD3 inh	SIAE inh	PME-1 inh	PAD4 FP inh	Fam108B counter
COc1cc(OC)cc(C(=O)NC(=S)Nc2cccnc2)c1	-	-	-	-	-	-
O=Cc1ccc(O)c(O)c1	-	-	-	-	-	-
CC(=O)Nc1ccc(SC[C@H](CC(C)C)N2CCN(CC(C)C)CCC2=O)cc1	23	-	-	-	-	-
COC(=O)[C@]12C[C@H](CC(=O)N3CCCCC3)C(=O)N(CCc3ccc(OC)c(OC)c3)C1=C[C@H](C(C)C)O[C@@H]2C1CC1	-	.	-	.	.	.
O=C(CCCC(=O)Nc1cccc(Br)c1)N/N=C/c1cc([N+](=O)[O-])ccc1O	-	-	-	-	-	-
COC(=O)CC1CCc2cc(C)cc(C(=O)CC(C)C)c2O1 (stereo not given)	-	.	-	.	.	.

Screening data as filed in PubChem BioAssay.
